This is an account of results in PubChem BioAssay (NCATS).

Records with an inconclusive call do not appear. Activity calls are given as the source filed them. Calls come from the whole dose curve; as a rule, active = well fitted inhibition curve with a large enough effect; inconclusive = small, poorly fitted or top-dose-only effect; inactive = flat fitted curve, though single readings scatter. Numbered stars: 1 amine (or outer) side, 2 acyl side, 3 side chain; on linkers, the order of the positions; unused ones are H or OH. Square brackets hold non-standard residues; d marks the D form. Peptide text beside a SMILES is read from it. * marks the point of attachment. ξ: configuration not given here. X9 = CCC(C)(N*)C(=O)C1CC[C@@H](C(=O)N[C@@H](Cc2ccccc2)C(=O)NCC(=O)O)N1; X8 = O=C([C@@H]1CC(O)CN1[*:1])[*:2]; aIle = CC[C@@H](C)[C@H](N)C(=O)O; Thr(3ξ) = CC(O)[C@H](N)C(=O)O; ξIva = CCC(C)(N)C(=O)O; Aib = CC(C)(N)C(=O)O

This assay deals with Aldehyde dehydrogenase, mitochondrial (Homo sapiens) (UniProt P05091). Description: qHTS for Inhibitors of the Aldehyde Dehydrogenase Family (ALDH2) Primary screen (AID 2061308).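 Note: plate controls were vehicle for no effect and reference inhibitor for full effect; nearly all actives have a fitted effect of over 55% in size.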 Conditions: ALDH2 enzyme inhibition qHTS, 1536-well; series mostly up to 56 µM; activity change, negative = inhibition: at the top concentration.
As to `CC(=O)O[C@@H]1[C@@H](O)[C@H](C)O[C@@H](O[C@H]2[C@@H]3C=CO[C@@H](O[C@@H]4O[C@H](CO)[C@@H](O)[C@H](O)[C@H]4O)[C@@H]3[C@@]3(CO)O[C@@H]23)[C@@H]1OC(=O)/C=C/c1ccccc1`, the “activity change, negative = inhibition” value is 2.16% [at 16.9 µM] (inactive).

As to `COc1c2c(cc3c1-c1c(cc4c(c1OC)OCO4)CC(C)C(C)C3)OCO2` (configuration not stated), the “activity change, negative = inhibition” value is -6.75% (inactive). Next, `COC(=O)C(CC1(O)c2ccccc2N2C(=O)C(CC(C)C)NC21)n1cnc2ccccc2c1=O` (configuration not stated): 21.4% [at 28 µM] (inactive).

In the case of `C[C@H]1CC[C@@]2(OC1)O[C@H]1CC3C4CC=C5C[C@H](O)C[C@@H](O[C@@H]6O[C@@H](C)[C@H](O)[C@@H](O)[C@H]6O[C@@H]6O[C@@H](C)[C@H](O)[C@@H](O)[C@H]6O)[C@]5(C)C4CC[C@]3(C)[C@H]1[C@@H]2C` (some centres not stated), the “activity change, negative = inhibition” value was -7.5% [at 16.9 µM] (inactive). Regarding `COc1ccc(C[C@H]2COC(=O)[C@@H]2Cc2ccc(O[C@@H]3O[C@H](CO)[C@@H](O)[C@H](O)[C@H]3O)c(OC)c2)cc1OC`, the “activity change, negative = inhibition” value was 5.77% [at 28 µM] (inactive). For `O=C(Cc1ccccc1)OC[C@H]1O[C@H](O[C@H]2O[C@H](CO)[C@@H](O)[C@H](O)[C@H]2O)[C@H](O)[C@@H](O)[C@@H]1O`, the “activity change, negative = inhibition” value is 0.752% [at 28 µM] (inactive).

Turning to `C=C(C(=O)O)C1CC2=C(C)CCCC2(C)C[C@@H]1O` (some centres not stated), the “activity change, negative = inhibition” value was -2.05% (inactive). Turning to `C[C@@H]1O[C@@H](O[C@H]2[C@H](OC(=O)[C@]34CCC(C)(C)C[C@H]3C3=CCC5[C@@]6(C)CC[C@H](O[C@@H]7O[C@H](CO[C@@H]8OC[C@H](O)[C@H](O)[C@H]8O[C@@H]8OC[C@@H](O)[C@H](O)[C@H]8O)[C@@H](O)[C@H](O)[C@H]7O)C(C)(C)C6CC[C@@]5(C)[C@]3(C)C[C@H]4O)O[C@H](CO)[C@@H](O)[C@@H]2O)[C@H](O[C@@H]2O[C@H](CO)[C@@H](O)[C@H](O)[C@H]2O)[C@H](O)[C@H]1O[C@@H]1OC[C@@H](O)[C@H](O[C@@H]2OC[C@@H](O)[C@H](O)[C@H]2O)[C@H]1O` (some centres not stated), the activity change, negative = inhibition was 6.45% [at 11.2 µM] (inactive). Next, `COc1ccc(CC(=O)NCc2ccccc2-c2ccccc2C(=O)NCCc2cccnc2)cc1`: -4.81% (inactive); `C=C(C(=O)O)[C@@H]1CC[C@H](C)[C@@H]2CC(=O)C(C)=C2C1`: 3.54% (inactive); `Cc1ccc(Sc2cncc3sc(C(N)=O)cc23)cc1`: 3.54% (inactive). On to `C=C(C)[C@@]1(O)C[C@@]2(C)C(=CC1=O)CC[C@@H](O)[C@@H]2C`, for which the “activity change, negative = inhibition” value was 26.2% (inactive). As to `O=C1NC2CCc3nc4ccccc4c(=O)n3C2=Nc2ccccc21` (configuration not stated), the “activity change, negative = inhibition” value was -2.69% (inactive). Next, `CC[C@@H](C)[C@H](NC(=O)C(C)(C)NC(=O)[C@H](CCC(N)=O)NC(=O)C(C)(CC)NC(=O)[C@H](Cc1c[nH]c2ccccc12)NC(C)=O)C(=O)N[C@H](C(=O)NC(C)(C)C(=O)N[C@@H](CC(C)C)C(=O)NC(C)(C)C(=O)N1CCC[C@H]1C(=O)N[C@@H](CCC(N)=O)C(=O)NC(C)(C)C(=O)N1CC(O)C[C@H]1C(=O)NC(C)(CC)C(=O)C1CC[C@@H](C(=O)N[C@@H](Cc2ccccc2)C(=O)NCC(=O)O)N1)C(C)O` (some centres not stated) (Ac-W[ξIva]Q[Aib][aIle][Thr(3ξ)][Aib]L[Aib]PQ[Aib][X8]-X9): -2.86% [at 11.2 µM] (inactive). Next, `COc1cc(C)c(C(=O)O[C@H]2[C@@H](O)[C@H](n3ccc(=O)[nH]c3=O)O[C@@H]2CO)c(OC)c1`: 2.09% [at 28 µM] (inactive); `CCOc1nc(NC(=O)Cc2cc(OC)ccc2OC)cc(N)c1C#N`: -4.47% (inactive); `C=C1C(=O)O[C@@H]2C=C(COC(C)=O)CC/C=C(\CO)CC[C@@H]12`: 7.45% (inactive). Next, `O=C(O)c1cccc(-c2ccc(-c3cn(C(=O)N4CCCCC4Cc4ccccc4)nn3)cc2)c1` (configuration not stated): -9.87% (inactive).

`CC(=O)/C=C/C1C(C)CC(O[C@@H]2O[C@H](CO)[C@@H](O)[C@H](O)[C@H]2O)CC1(C)C` (some centres not stated): the “activity change, negative = inhibition” value was -3.3% (inactive). `N#Cc1cc(-c2ccnc(Nc3ccc(N4CCOCC4)cc3)n2)ccc1OC1CCOCC1`: the “activity change, negative = inhibition” value was 9.57% (inactive).

Regarding `CCCO[C@@H]1O[C@H](CO)[C@@H](O)[C@H](O)[C@H]1O[C@@H]1OC[C@@H](O)[C@H](O)[C@H]1O`, the “activity change, negative = inhibition” value is -1.59% (inactive).

Turning to `C[C@@H]1O[C@@H](O[C@H]2[C@H](O)[C@@H](O)[C@H](OC[C@H]3O[C@@H](OC(=O)[C@]45CCC(C)(C)C[C@H]4C4=CCC6[C@@]7(C)C[C@H](O)[C@H](O[C@@H]8O[C@H](CO)[C@@H](O)[C@H](O)[C@H]8O)[C@@](C)(C(=O)O)C7CC[C@@]6(C)[C@]4(C)CC5)[C@H](O[C@@H]4O[C@H](CO)[C@@H](O)[C@H](O)[C@H]4O)[C@@H](O)[C@@H]3O)O[C@@H]2CO)[C@H](O)[C@H](O)[C@H]1O` (some centres not stated), the activity change, negative = inhibition is 8.16% [at 11.2 µM] (inactive).
